Compounds without any hit were thinned out: in the full panel of roughly 79,000, 15% have a hit. A number with no mark means an inactive call. Calls of active or inactive are those of the source. Rule as the data show it: active = growth inhibition above about 70%; inactive = the rest. Where a SMILES comes first, the peptide text is derived from it. The star is where a group is joined. Cbz = O=C(OCc1ccccc1)*
Assays:
[1] = NCI Yeast Anticancer Drug Screen. Data for the rad50 strain (AID 155);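 also: 0% = growth of vehicle-only cultures of the same strain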; details: S. cerevisiae rad50 strain growth inhibition, stronger effect = higher value
How it was run: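 Yeast carrying a defined DNA repair defect were exposed to test compounds, and growth was compared with vehicle-treated controls to give percent inhibition.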

[2] = NCI Yeast Anticancer Drug Screen. Data for the mec2-1 strain (AID 157); details: S. cerevisiae mec2-1 strain, stronger effect = higher value
How it was run: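 Vehicle-treated cultures served as reference for growth inhibition of compound-exposed mec2-1 yeast.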

[3] = NCI Yeast Anticancer Drug Screen. Data for the sgs1 mgt1 strain (AID 161);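 also: 0% = growth of cultures given vehicle only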; details: S. cerevisiae sgs1 mgt1 strain, stronger effect = higher value
How it was run: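 Test agents were incubated with a DNA-repair-mutant yeast strain. Growth was then read and compared against vehicle-treated controls.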

[4] = NCI Yeast Anticancer Drug Screen. Data for the cln2 rad14 strain (AID 165);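 also: 0% = growth equal to vehicle treated cultures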; details: S. cerevisiae cln2 rad14 strain, stronger effect = higher value
How it was run: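 Each compound was tested on cln2 rad14 yeast. Inhibition of growth was calculated against vehicle-exposed controls.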

[5] = NCI Yeast Anticancer Drug Screen. Data for the bub3 strain (AID 167); details: S. cerevisiae bub3 mutant strain, stronger effect = higher value
How it was run: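 Compounds were applied to a genetically altered yeast strain carrying a cell-cycle control defect. Growth inhibition was scored against vehicle-treated controls.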

[6] = NCI Yeast Anticancer Drug Screen. Data for the mlh1 rad18 strain (AID 175); details: S. cerevisiae mlh1 rad18 strain growth inhibition, stronger effect = higher value
How it was run: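 Vehicle-treated cultures served as the reference for growth inhibition in a yeast strain carrying DNA damage repair alterations exposed to each compound.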

[7] = at 5.0 µM (retest, dose inferred, filed as 0.5)
[8] = at 50.0 µM (retest, dose inferred, filed as 5.0)

SMILES	growth inhibition [1, 7]	growth inhibition [1, 8]	growth inhibition ([1]; at 50.0 µM)	growth inhibition [2, 7] [%]	growth inhibition [2, 8]	growth inhibition ([2]; at 50.0 µM)	growth inhibition [3, 7]	growth inhibition [3, 8]	growth inhibition ([3]; at 50.0 µM)	growth inhibition [4, 7] [%]	growth inhibition [4, 8]	growth inhibition ([4]; at 50.0 µM)	growth inhibition [5, 7]	growth inhibition [5, 8]	growth inhibition ([5]; at 50.0 µM)	growth inhibition [6, 7]	growth inhibition [6, 8]	growth inhibition ([6]; at 50.0 µM)
CN(C)CCOC(=O)c1ccccc1	3%	88% (active)	49.4%	-6	42%	22.4%	-2%	60%	24%	0	81% (active)	27.1%	-7%	71% (active)	37.2%	2%	78% (active)	42.2%
COc1cc(/C=C2/C(=O)N(C(=O)c3ccccc3O)N=C2C)cc(OC)c1OC	-14%	23%	64%	9	35%	16.6%	-8%	28%	36.5%	-4	26%	26.4%	12%	80% (active)	77.1% (active)	20%	61%	39.2%
CC(C)C(CC(C)(C)C)OC(=O)Nc1cccc2ccccc12 (configuration not stated)	0%	96% (active)	13.1%	-1	98% (active)	26.4%	0%	97% (active)	61.8%	-17	95% (active)	6.15%	11%	96% (active)	61.1%	-3%	97% (active)	58.1%
Nc1ccc2c(c1)S(=O)(=O)c1cc(N)ccc1-2	22%	27%	41.4%	19	15%	18.8%	20%	19%	-29%	18	25%	5.8%	22%	27%	-17.8%	26%	25%	-43.8%
CCOc1ccccc1/C=C1\NC(=O)N(/C=C2\C(=O)Oc3ccccc3C2=O)C1=O	6%	96% (active)	93.7% (active)	-13	96% (active)	94.2% (active)	0%	85% (active)	97.2% (active)	6	95% (active)	88.5% (active)	-4%	96% (active)	94.7% (active)	1%	89% (active)	95.5% (active)
O=S(=O)(O)CC[S][Sn]([S]CCS(=O)(=O)O)([c]1ccccc1)[c]1ccccc1 (tested in a mixture with another compound)	84% (active)	98% (active)	71.9% (active)	48	98% (active)	83.2% (active)	92% (active)	97% (active)	88.6% (active)	28	94% (active)	79.8% (active)	59%	97% (active)	86.2% (active)	94% (active)	96% (active)	90.7% (active)
CCc1cccc(C(C)(C)C)c1NC(=S)N/C=C(\C#N)C(=O)c1ccc2ccccc2c1	-5%	34%	67.4%	-26	25%	35.5%	-8%	22%	70.7% (active)	-18	8%	29.3%	-17%	18%	63.9%	-6%	38%	65.2%
O=C(O)C1C(c2ccccc2)=C1c1ccccc1	-7%	22%	73.8% (active)	0	7%	56.4%	10%	41%	59.6%	-44	-3%	57.8%	-22%	7%	39.2%	-12%	12%	46.5%
O=C(OCc1ccccc1CN1CCOCC1)c1ccc(Br)cc1	-30%	29%	77.3% (active)	-2	-2%	74.5% (active)	-2%	77% (active)	93.7% (active)	-1	-7%	51.9%	2%	41%	92.1% (active)	4%	36%	76.1% (active)
O=c1c2c(F)c(F)c(F)c(F)c2sc2nccn12	15%	100% (active)	89% (active)	40	100% (active)	91.2% (active)	2%	99% (active)	84.8% (active)	5	99% (active)	90.2% (active)	27%	100% (active)	89.5% (active)	46%	99% (active)	86.8% (active)
Cc1ccc(N2C(c3ccccc3)=CC(=C3C=CC(=O)C=C3)C=C2c2ccccc2)cc1	9%	71% (active)	94.2% (active)	12	83% (active)	98.5% (active)	7%	83% (active)	93.7% (active)	-5	71% (active)	78.9% (active)	7%	80% (active)	92.5% (active)	13%	89% (active)	96.8% (active)
CCOC(=O)CNC(=O)CNC(=O)CNC(=O)OCc1ccccc1 (Cbz-Gly-Gly-Gly-OEt)	-9%	-3%	7.6%	-11	-3%	-0.7%	-7%	4%	-12.2%	-62	-4%	38.5%	-7%	42%	13.8%	1%	-13%	14.2%
CCCCN(CCCC)C(=O)c1ccc(Cl)cc1Cl	7%	97% (active)	98.5% (active)	7	98% (active)	97.7% (active)	6%	97% (active)	98.4% (active)	11	87% (active)	96.2% (active)	26%	90% (active)	96.5% (active)	13%	97% (active)	98.3% (active)
CC(CCCN(C)Cc1ccccc1)Nc1ccnc2cc(Cl)ccc12 (configuration not stated)	88% (active)	99% (active)	99% (active)	53	100% (active)	98.3% (active)	99% (active)	99% (active)	99.5% (active)	41	99% (active)	99.4% (active)	86% (active)	99% (active)	99.5% (active)	99% (active)	99% (active)	98% (active)
Oc1c(Cl)cc(Cl)cc1/C=C1\C=Nc2ccccc21	1%	-5%	2.75%	-11	5%	14.9%	-7%	5%	-14.2%	13	20%	13.6%	3%	23%	5.2%	-3%	-3%	4.95%
CN(C)[C@H]1CC[C@H]2[C@@H]3CCC4C[C@@H](NC(=O)NC(Cc5ccccc5)c5nccs5)CC[C@]4(C)[C@H]3CC[C@]12C (some centres not stated)	4%	4%	67.5%	-16	-16%	63.9%	-11%	-11%	63.5%	-16	-16%	47.9%	-17%	-17%	65.9%	-21%	-21%	59%
Nc1nc(Cl)cc(Nc2ccc(Cl)c(Cl)c2)n1	-1%	91% (active)	72.8% (active)	-2	73% (active)	70.3% (active)	-4%	77% (active)	95.8% (active)	16	58%	51.7%	3%	92% (active)	93.2% (active)	-3%	79% (active)	89.8% (active)
O=C(c1ccccc1)c1ccc(Cl)cc1	-1%	-16%	66.2%	-3	-5%	37.4%	2%	4%	74.2% (active)	1	2%	-3%	-42%	0%	73.8% (active)	1%	2%	81.5% (active)
CC(C)Cn1cnc2c(SCc3ccccc3[N+](=O)[O-])nc(N)nc21	2%	-4%	90% (active)	-4	-2%	96% (active)	0%	-2%	56%	-22	-3%	82.2% (active)	-1%	-4%	96.8% (active)	1%	2%	84.8% (active)
